Laboratory results as given in the supplement of paper PMC7156485.
± gives the standard deviation of the averaged measurements.

Columns and labels:
Details in all cases: concentration: 10 µM; 24 h
HCC1569 [1] = assay: cell number relative to DMSO (% of DMSO); higher = more cells (less growth inhibition / toxicity)
How it was run: (§1)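 In 384-well plates holding 800 HCC1569 or TDF cells per well in RPMI with 10% FBS, compounds were tested at 10 µM for 24 h at 37 °C in triplicate. Fixation used 3.7% formaldehyde. Staining used a rabbit anti-H1.0 antibody with an AlexaFluor 647 secondary, plus DAPI. Each value, H1.0 nuclear intensity or cell number, is a median of replicates shown as percent of the plate control, and HCC1569 values were smoothed for positional effects.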

TDF [2] = assay: as above
How it was run: as §1

TDF [3] = assay: H1.0 immunofluorescence intensity relative to DMSO (% of DMSO); higher = stronger H1.0 induction, active = 120 or more
How it was run: as §1

HCC1569 [4] = assay: H1.0 immunofluorescence intensity relative to DMSO (% of DMSO); higher = stronger H1.0 induction, active = 140 or more
How it was run: as §1
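For H1.0 immunofluorescence intensity relative to DMSO in this document: TDF is a line of transformed human dermal fibroblasts of mesenchymal origin.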
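For cell number relative to DMSO in this document: TDF denotes transformed human dermal fibroblasts of mesenchymal origin.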

Row | SMILES | cell number (HCC1569 [1]) | cell number (TDF [2]) | H1.0 immunofluorescence intensity (TDF [3]) | H1.0 immunofluorescence intensity (HCC1569 [4])
1 | CC(C)(C)c1onc(OCP(=O)(O)O)c1CC(N)C(=O)O (stereo not given) | 104 | 113 | 91.2 (inactive) | 95.1 (inactive)
2 | CC(N)=NCc1cccc(CN)c1.Cl.Cl [1400W dihydrochloride] | 101 | 119 | 90.6 (inactive) | 109 (inactive)
3 | CC(C)NNC(=O)c1ccncc1.O=P(O)(O)O [Iproniazid phosphate] | 116 | 119 | 93.8 (inactive) | 85 (inactive)
4 | COc1cc2c(cc1OC)CC(=O)N(CCCN(C)C[C@H]1Cc3cc(OC)c(OC)cc31)CC2.Cl | 100 | 102 | 92.6 (inactive) | 97.3 (inactive)
5 | CC(C)(O)c1ccccc1CCC(SCC1(CC(=O)O)CC1)c1cccc(C=Cc2ccc3ccc(Cl)cc3n2)c1 (stereo not given) [Montelukast] | 101 | 101 | 94.7 (inactive) | 94.9 (inactive)
6 | Cc1ccc(F)cc1C(=O)Nc1ccc(C(=O)N2Cc3cccn3Cc3ccccc32)c(Cl)c1 | 91.6 | 95.3 | 93.2 (inactive) | 131 (inactive)
7 | COc1cc2ncnc(Nc3ccc(F)c(Cl)c3)c2cc1OCCCN1CCOCC1 [Gefitinib] | 82 ± 11 | 102 ± 10 | 98.9 (inactive) | 123 (inactive)
8 | CCCc1nc(C)c2c(=O)nc(-c3cc(S(=O)(=O)N4CCN(CC)CC4)ccc3OCC)[nH]n12 [Vardenafil] | 105 | 108 | 91 (inactive) | 100 (inactive)
9 | CN(C)C(=S)NN=C(c1ccccn1)c1ccccn1 [(Z)-di(2-pyridinyl)methanone N,N-dimethylthiosemicarbazone] | 75.1 | 52.4 | 107 (inactive) | 106 (inactive)
10 | C[C@H](N[C@@H](CCc1ccccc1)C(=O)O)C(=O)N1CCC[C@H]1C(=O)O.O.O | 102 | 94.9 | 101 (inactive) | 109 (inactive)
11 | COc1ccc(-c2nn3c(-c4ccccn4)nnc3s2)cc1OC | 98 | 103 | 97.3 (inactive) | 111 (inactive)
12 | CCn1cc(C(=O)O)c(=O)c2cc(F)c(N3CCNCC3)nc21 [Enoxacin] | 105 | 91.3 | 98.8 (inactive) | 106 (inactive)
13 | CCCCCCCCC=CCCCCCCCCCCCCC(=O)O [14(E)-Tricosenoic acid] | 98.3 | 98.1 | 93.3 (inactive) | 104 (inactive)
14 | O=C1CSc2ccccc2N1Cc1cccc(C(F)(F)F)c1 [4-[3-(trifluoromethyl)benzyl]-2H-1,4-benzothiazin-3(4H)-one] | 102 | 106 | 96.3 (inactive) | 105 (inactive)
15 | O=C(O)C1=CC(=C(c2ccc(O)c(C(=O)O)c2)c2ccc(O)c(C(=O)O)c2)C=CC1=O [Aurintricarboxylic acid] | 102 | 113 | 89.4 (inactive) | 85.8 (inactive)
16 | Nc1ncnc2n[nH]c(Nc3ccc(F)cc3)c12 | 95.7 | 102 | 90.1 (inactive) | 118 (inactive)
17 | CCCCC1=NC2(CCCC2)C(=O)N1Cc1ccc(-c2ccccc2-c2nn[nH]n2)cc1 | 101 | 99.3 | 101 (inactive) | 88.4 (inactive)
18 | CC1CCN(CCC2CCCN2S(=O)(=O)c2cccc(O)c2)CC1.Cl (stereo not given) | 102 | 109 | 92.1 (inactive) | 107 (inactive)
19 | O=C(O)c1cc2cc(F)ccc2[nH]1 [5-Fluoroindole-2-carboxylic acid] | 99.3 | 89 | 102 (inactive) | 98.6 (inactive)
20 | CCC(=C(c1ccccc1)c1ccc(OCCN(C)C)cc1)c1ccccc1 [Tamoxifen] | 103 | 99.1 | 97.7 (inactive) | 114 (inactive)
21 | CC(=O)C1CCC2C3CC=C4CC(OS(=O)(=O)[O-])CCC4(C)C3CCC12C.[Na+] (stereo not given) [Pregnenolone sulfate sodium] | 105 | 110 | 95.8 (inactive) | 97.8 (inactive)
22 | Cc1nc2cc3nc(-c4cccs4)cnc3cc2n1C | 106 | 96.2 | 102 (inactive) | 94.7 (inactive)
23 | COc1ccc2c(c1OC)C(=O)OC2C1c2c(cc3c(c2OC)OCO3)CCN1C.Cl (stereo not given) [Noscapine hydrchloride] | 102 | 93.7 | 97.1 (inactive) | 96.5 (inactive)
24 | CN(c1ccccc1CNc1nc(Nc2ccc3c(c2)CC(=O)N3)ncc1C(F)(F)F)S(C)(=O)=O | 54.4 | 22.4 | 113 (inactive) | 126 (inactive)
25 | CS(=O)(=O)c1ccc(-c2cc(Br)sc2-c2ccc(F)cc2)cc1 | 99.9 | 100 | 96.8 (inactive) | 95.6 (inactive)

Row | SMILES | cell number (HCC1569 [1]) | cell number (TDF [2]) | H1.0 immunofluorescence intensity (TDF [3]) | H1.0 immunofluorescence intensity (HCC1569 [4])
26 | CN1CCC(=C2c3ccccc3C=Cc3ccccc32)CC1 [Cyproheptadine] | 100 | 83.7 | 98.2 (inactive) | 108 (inactive)
27 | CCCN1CCCC[C@H]1C(=O)Nc1c(C)cccc1C.Cl.O | 99.7 | 103 | 99 (inactive) | 113 (inactive)
28 | CCC1(c2ccccc2)C(=O)NCNC1=O [Primidone] | 102 | 97.2 | 98 (inactive) | 102 (inactive)
29 | COc1cc(C(=O)OCCCCN=C(N)N)cc(OC)c1O | 103 | 95.8 | 102 (inactive) | 104 (inactive)
30 | CC(C)(C)NCC(O)c1ccc(O)c(CO)c1 (stereo not given) [Salbutamol] | 99.7 | 99.3 | 95.9 (inactive) | 101 (inactive)
31 | N#Cc1ccc(C(c2ccc(C#N)cc2)n2cncn2)cc1 [Letrozole] | 100 | 103 | 96.8 (inactive) | 102 (inactive)
32 | CC1CCN(C(=O)CC#N)CC1N(C)c1ncnc2[nH]ccc12 (stereo not given) [Tasocitinib] | 110 | 110 | 89.1 (inactive) | 73.7 (inactive)
33 | Cc1cc(=O)oc2cc(O)ccc12 [4-Methylumbelliferone] | 103 | 103 | 102 (inactive) | 94.5 (inactive)
34 | CN1CCN(CCCCN2C(=O)CN(/N=C/c3ccc(-c4ccc(Cl)cc4)o3)C2=O)CC1.Cl.Cl | 98.2 | 102 | 92.6 (inactive) | 115 (inactive)
35 | O=C(O)c1cc(=O)c2ccccc2[nH]1 [Kynurenic acid] | 107 | 106 | 91.3 (inactive) | 94.5 (inactive)
36 | NC(N)=NC(CCC(=O)O)C(=O)O (stereo not drawn) [alpha-Guanidinoglutaric acid] | 104 | 108 | 92.6 (inactive) | 86.2 (inactive)
37 | c1cc(-c2sc(-c3ccncc3)c(-c3ccncc3)c2-c2ccncc2)ccn1 [4-[3,4,5-tri(4-pyridinyl)-2-thienyl]pyridine] | 98.5 | 95.1 | 98 (inactive) | 98.9 (inactive)
38 | CCN1CCN(c2cc3c(cc2F)c(=O)c(C(=O)O)cn3C2CC2)CC1 [Enrofloxacin] | 101 | 106 | 96.4 (inactive) | 110 (inactive)
39 | COCc1c(C(C)C)nc(C(C)C)c(C=CC(O)CC(O)CC(=O)O)c1-c1ccc(F)cc1 (stereo not given) [Cerivastatin] | 97.3 | 39 | 166 (active) | 98.3 (inactive)
40 | Cl.NC(N)=NC(=O)c1nc(Cl)c(N)nc1N [Amiloride hydrochloride] | 99.3 | 100 | 97.6 (inactive) | 96.9 (inactive)
41 | Cc1cc(C(C)Nc2ccccc2)c2nc(N3CCOCC3)cc(=O)n2c1 (stereo not given) | 80.7 | 109 | 92.5 (inactive) | 136 (inactive)
42 | O=C(COc1ccc(C(=O)c2ccccc2)cc1)NC1CCN(Cc2ccccc2)CC1 [2-(4-benzoylphenoxy)-N-(1-benzyl-4-piperidinyl)acetamide] | 81.9 | 78.3 | 118 (inactive) | 158 (active)
43 | CCC(=C(CC)c1ccc(O)cc1)c1ccc(O)cc1 [Diethylstilbestrol] | 99.3 | 92.6 | 99 (inactive) | 111 (inactive)
44 | CC(C=CC1=C(C)CCCC1(C)C)=CC=CC(C)=CC(=O)Nc1ccc(O)cc1 [4-Hydroxyphenylretinamide] | 89.9 | 112 | 95.7 (inactive) | 120 (inactive)
45 | COc1cc(/C=C/C(=O)CC(=O)/C=C/c2ccc(O)cc2)ccc1O | 66.5 | 66.7 | 98.3 (inactive) | 161 (active)
46 | CCCCCCCCCCCCCCCCCCOP(=O)([O-])OC1CC[N+](C)(C)CC1 [1,1-dimethylpiperidinium-4-yl octadecyl phosphate] | 103 | 96.6 | 98.2 (inactive) | 103 (inactive)
47 | CS(=O)(=O)O.O=C1Nc2ccc(-c3cccnc3)cc2C1=Cc1ccc[nH]1 [JAK3 Inhibitor VI] | 73 | 47.7 | 108 (inactive) | 130 (inactive)
48 | N#CC(=Cc1ccc(O)c(O)c1)C(=O)NCc1ccccc1 [Tyrphostin AG 490] | 94.5 | 107 | 88.7 (inactive) | 99.7 (inactive)
49 | O=c1sn(-c2cccc3ccccc23)c(=O)n1Cc1ccccc1 [4-benzyl-2-(1-naphthyl)-1,2,4-thiadiazolidine-3,5-dione] | 94.9 | 90.9 | 101 (inactive) | 98.8 (inactive)
50 | CC(=O)CCCCn1c(=O)c2c(ncn2C)n(C)c1=O [Pentoxifylline] | 103 ± 4.1 | 106 ± 5.2 | 92.8 (inactive) | 105 (inactive)
